Source: PubChem BioAssay
The sample as a whole holds a higher share of hits than the screen did.
CHX counter – counter-screen hit for Shiga toxin inhibitors, cycloheximide; cell reporter, cycloheximide protein synthesis inhibition counterscreen; max response, %; actives 12% (n = 300,000); AID 2314; in the data active = max response mostly above about 13%, no sharp cut-off; inactive = mostly below about 14%; also: read at 38.3 µM for the half of the compounds with a filed dose
Giardia FBPA inh – inhibitors of Giardia lamblia fructose-1,6-bisphosphate aldolase; purified Giardia FBPA; Potency, µM (doses to about 59.6 µM), hits mostly inhibitors; actives 0.71% (n = 290,000); AID 2451; also: nearly all actives have a fitted effect of over 55% in size
Target sequence (A8B2U2 whole entry, looked up): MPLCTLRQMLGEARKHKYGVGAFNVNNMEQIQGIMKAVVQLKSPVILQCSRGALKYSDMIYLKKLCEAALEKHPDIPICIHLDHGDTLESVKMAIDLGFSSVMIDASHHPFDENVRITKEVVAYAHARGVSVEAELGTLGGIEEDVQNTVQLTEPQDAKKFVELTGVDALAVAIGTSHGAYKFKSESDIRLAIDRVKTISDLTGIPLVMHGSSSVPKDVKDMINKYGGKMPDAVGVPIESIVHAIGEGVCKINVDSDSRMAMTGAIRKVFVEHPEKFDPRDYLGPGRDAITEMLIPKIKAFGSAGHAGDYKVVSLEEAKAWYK
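40 nM FBPA preincubated 10 min at RT with compound (up to 57.5 uM final), then substrate plus GAPDH/TPI/NAD/arsenate coupling and diaphorase/resazurin added. Fluorescence read after 20 min at RT, 525/598 nm.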
Shiga inhibitor – blocks Shiga toxin action in Vero cells; AID 2315; inhibition, % at 38.7 µM; Vero cells, Shiga toxin protein synthesis inhibition reporter; actives 9.2% (n = 290,000); in the data active = inhibition mostly above about 28%, no sharp cut-off; inactive = mostly below about 43%
Sm TGR inh – blocks Schistosoma mansoni thioredoxin glutathione reductase. Q962Y6. purified TGR, DTNB reduction, TNB absorbance 405 nm. actives 3% (n = 360,000). Potency, µM (titrated, usually from 114 µM), usual class: inhibitors; also: nearly all actives have a fitted effect of over 60% in size
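Kinetic colorimetric format: TGR-catalysed, NADPH-driven DTNB reduction monitored via TNB absorbance. Enzyme dispensed at 20 nM; compound exposure 15 min at room temperature before reaction start.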
TbPYK inhibitor – blocks Trypanosoma brucei pyruvate kinase; Q57TT1; TbPYK enzyme, Kinase-Glo Plus ATP luminescence, 45 min; Potency, µM (doses to about 76.8 µM), usual class: inhibitors; actives 0.12% (n = 410,000); AID 624173; also: nearly all actives have a fitted effect of over 50% in size
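Glycolytic pyruvate kinase of T. brucei was incubated with substrate, test compound and 130 uM ADP for 45 minutes at room temperature. Luminescent Kinase-Glo Plus signal was measured after 10 minutes.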
LmPK inhibitor – inhibitors of Leishmania mexicana pyruvate kinase; Potency, µM (series often up to 57.5 µM), usual class: inhibitors; actives 0.37% (n = 290,000); Q27686; AID 1721; purified LmPK, Kinase-Glo ATP luminescence, 1 h
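ATP generated from ADP (0.1 mM) and PEP (0.5 mM) by 0.1 nM LmPK over 1 h at room temperature (pH 7.2 imidazole buffer) was detected by coupled luciferase luminescence. Values were normalized to uninhibited and no-enzyme wells.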
A number is an active result; 0 = inactive; ? = inconclusive; - = no result shown; [ ] = remark or other dose. Unless noted, calls follow the shape of the dose curve; as a rule, active = well fitted curve in the direction sought with a large enough effect; inconclusive = small, poorly fitted or top-dose-only effect, or another doubt; inactive = no such curve, though single readings can be large; an effect the other way counts as inactive or inconclusive.

SMILES | CHX counter | Giardia FBPA inh | Shiga inhibitor | Sm TGR inh | TbPYK inhibitor | LmPK inhibitor
CC1(C)Nc2ccccc2C(=O)N1c1ccc(Br)cc1 | - | - | - | - | 0 | -
Cc1cc(-c2ccccc2)nc2[nH]n(-c3ccccc3)c(=O)c12 | 0 | 0 | 0 | 0 | - | 0
CN(CC(=O)Nc1ccc(N2CCOCC2)cc1)C(=O)CCc1cc(C(C)(C)C)c(O)c(C(C)(C)C)c1 | - | - | - | 0 | 0 | -
CSCC[C@@H]1NC(=O)C/C=C\[C@@H](C)COC(=O)[C@@H](C)COC1=O | - | 0[12.9 µM] | - | - | - | -
O=C1/C(=C/N(C(=O)c2ccco2)c2ccc(Cl)cc2)Sc2ccccc21 | 39 | 0 | 91 | 40µM | 0 | ?
Cc1ccc(NC2=NC(c3ccc(F)cc3)n3c(nc(C)cc3=O)N2)c(C)c1 (stereo not drawn) | 0 | 0 | 0 | 0 | 0 | 0
CC(C)C[C@H](NC(=O)CNC(=O)[C@H](CCC(N)=O)NC(=O)[C@H](Cc1ccc(O)cc1)NC(=O)[C@@H](NC(=O)[C@H](Cc1ccc(O)cc1)NC(=O)CNC(=O)[C@@H](N)CCCN=C(N)N)C(C)C)C(=O)O | 0 | 0 | 0 | - | - | -
Nc1n[nH]c(N)c1N=Nc1ccc2c(c1)OCO2 | 36 | 0 | 97 | - | 0 | 0
CC(C)CO/N=C1/C[C@@H](O)[C@@H](O)[C@@H]2[C@H]3C(=O)N(c4ccc(F)cc4F)C(=O)[C@@H]3CC[C@@H]12 | - | 0[12.9 µM] | - | - | - | -
CCSc1nnc(NC(=O)c2cc(C)oc2C)s1 | 38.4 | 0 | 59.4 | 0 | 0 | 0
O=C(Nc1ccc2nc(-c3cccnc3)[nH]c2c1)c1ccccc1F | 15 | 0 | 0 | 0 | 0 | 0
COc1ccc(S(=O)(=O)N2c3ccc(Cl)cc3[C@](O)(c3ccccc3Cl)[C@@H]2C(=O)N2CCC[C@H]2C(N)=O)cc1OC | - | 0 | - | - | 0 | -
COc1cc2c(cc1OC)CN(Cc1cc(OC)c(O)c(OC)c1)CC2 | 0 | 0 | 0 | 8.9µM | 0 | 0
CC(=O)Nc1sc(N/N=C\c2ccc(O)cc2)nc1-c1cccs1 | 27 | 0 | 68 | 0 | 0 | 0
COc1ccccc1OCCNC(=O)CSC(=S)N1CCCC1 | - | - | - | 0 | 0 | -
Cc1ccccc1NC(=O)CNC(=O)c1ccc(C(F)(F)F)cc1 | 0 | 0 | 0 | 0 | 0 | 0
CCCN1C(=O)/C(=C/c2ccco2)SC1=Nc1ccc(OC)cc1 | 0 | 0 | 0 | 50µM | 0 | 0
Cc1ccccc1-c1nnn(CC(=O)Nc2ccc3c(c2)OCCO3)n1 | 58.4 | 0 | 141.2 | 0 | 0 | 0
Cc1ccc(C(=O)Nn2cnc3ccccc3c2=O)cc1C | 44.4 | 0 | 82.9 | 0 | 0 | 0
CCOc1ccccc1C(=O)N[C@H](C(=O)Nc1nc2c(s1)CCCC2)C(C)C | 20.9 | 0 | 38.1 | 0 | 0 | 0
CCOC(=O)c1ccc(S(=O)(=O)N2CCN(C3CCCC3)CC2)cc1 | 0 | 0 | 0 | 12.6µM | 0 | 0
O=C(CSc1nnc(COc2ccccc2F)n1-c1ccccc1)NCc1ccco1 | 19.4 | 0 | 53.2 | 39.8µM | 0 | 0
O=C(NCCCc1ccccc1)c1ccccc1 | 39.8 | 0 | 75.9 | ? | 0 | 0
C=CCC(CC)C(=O)NC(=O)N1CCCc2ccccc21 (stereo not drawn) | 0 | 0 | 30 | 0 | 0 | 0
COC(=O)Cc1ccc(NC(=S)Nc2cccc(C)n2)cc1 | 16 | 0 | 0 | 0 | 0 | 0
SMILES | CHX counter | Giardia FBPA inh | Shiga inhibitor | Sm TGR inh | TbPYK inhibitor | LmPK inhibitor
O=C(Nc1ccc(-c2nc3cccnc3s2)cc1)c1ccco1 | 34.5 | 0 | 73.6 | ? | 0 | 0
CCCOC(=O)c1c(NC(=O)/C=C/c2cnn(C)c2C)sc(C(=O)OC)c1C | 0 | 0 | 0 | 0 | 0 | 0
CC(C)C(=O)N=c1sc2cc(F)cc(F)c2n1C | 0 | 0 | 0 | 0 | 0 | 0
Cc1cccc(CSc2cccc3cccnc23)c1 | 60.5 | 0 | 152.4 | 0 | 0 | 0
CCOc1ccc(C(=O)Nc2cccc3cccnc23)cc1 | 0 | 0 | 0 | 0 | 0 | 0
c1ccc(-c2n[nH]c(-c3ccccn3)n2)cc1 | 24.2 | 0 | 0 | 0 | 0 | ?
CCCN=C1N/C(=C\c2ccco2)C(=O)N1c1ccccc1 | 0 | 0 | 0 | 40µM | 0 | 0
CN(C(=O)c1ccccc1C(=O)OCC(=O)Nc1ccc(OC(F)F)cc1)c1ccccc1 | - | - | - | 0 | 0 | -
Nc1ccccc1C#Cc1ccccc1 | 64.3 | 0 | 88.5 | 0 | 0 | 0
Cc1cccc(-n2c3nc(=O)n(C)c(=O)c-3cc3c(C)nn(-c4ccccc4)c32)c1C | - | - | - | 0 | 0 | -
CCOc1cc(C2C(C#N)=C(N)SC(N)=C2C#N)ccc1OCCN1CCOCC1 | 0 | ? | 0 | 22.4µM | 0 | 0
